71 molecules from PubChem BioAssay AID623870 (Broad Institute, 2012) can be followed below.

SMILES strings stand for the structures. The whole screen tested about 390,000 compounds, of which about 2,600 (0.67%) were called active. This is one part of a sample in which actives are shown more often than they occur. Unmarked numbers belong to inactive results.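 The calls were made as follows: active = mean inhibition of replicates at least 50% and at least half of replicates each reaching 50%; inconclusive = half or more replicates reach 50% but mean below 50%; inactive = the rest.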

The target of this experiment is Transforming acidic coiled-coil-containing protein 3 (Homo sapiens) (UniProt Q9Y6A5). Briefly: inhibitors of ARNT PAS-B binding to TACC3 – biochemical, AlphaScreen, single concentration, primary screen (AID 623870).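 Also: 0% = complete ARNT plus TACC3 wells and 100% = ARNT alone without TACC3.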 Conditions: AlphaScreen His-ARNT PAS-B/GST-TACC3 binding, luminescence; at 9.99 µM; hits give high values; TACC3 fragment carries E629A point mutation. A general note: Bead proximity is the source of the signal in Alpha formats.
Regarding `N/C(=N\OC(=O)Cc1ccc([N+](=O)[O-])cc1)c1ccccn1`, the inhibition was 55.4% (active).

With `COC(=O)C[C@H]1C[C@H]2c3cc(NC(=O)NC4CCCCC4)ccc3O[C@H]2[C@H](CO)O1`, the inhibition is -2.98%. Consider `O=C(NCCCc1ccccc1)C(=O)NCC1OCCN1S(=O)(=O)c1ccccc1` (stereo unspecified), for which the inhibition was 0.478%. Take `Cc1cccc(NC(=O)C(C)N2C(=O)C3C4CC(C(Br)C4Br)C3C2=O)c1` (stereo unspecified): the inhibition was 5.02%. With `Cc1ccccc1N1CCN(C(=O)c2cccnc2)CC1`, the inhibition was -7.09%.

As to `CN(C)C(=O)C[C@@H]1CC[C@H]2[C@@H](COC[C@H](O)CN2C(=O)c2ccncc2)O1`, the inhibition was -9.54%.

Take `Cc1ccccc1Nc1nc(N)nc(CSc2nnc3ccccn23)n1`: the inhibition is -0.395%. Take `C[C@@H]1CN([C@@H](C)CO)C(=O)c2cc(C3=CCCC3)cnc2O[C@@H]1CN(C)C(=O)Cc1ccncc1`: the inhibition was 3.47%.

Consider `O=C(NCCCn1ccnc1)c1cc2c(s1)CCCC2`, for which the inhibition is 49.3% (active).

As for `Cc1cc(C(=O)Nc2ccc3c(c2)C(=O)N(C)[C@@H]2CC[C@H](CC(=O)NC4CCCC4)O[C@@H]2CO3)no1`, the inhibition was -1.61%. To `CC(C)n1cnc2c(NCc3ccccc3)cc(OCC3CCN(C)CC3)cc21` belongs 28.3% (active); to `COc1ccc(S(=O)(=O)N(C)C[C@@H]2OCCCC[C@@H](C)Oc3ccc(NS(C)(=O)=O)cc3C(=O)N([C@H](C)CO)C[C@@H]2C)cc1`, -15.8%; to `O=C(C[C@@H]1C[C@@H]2c3cc(NC(=O)CC4CC4)ccc3O[C@@H]2[C@@H](CO)O1)NCCN1CCCCC1`, -1.06%.

`C/C=C/c1ccc2c(c1)O[C@@H](CN(C)C(=O)Cc1ccccn1)[C@@H](C)CN([C@H](C)CO)S2(=O)=O`: the inhibition was -2.68%. To `Cc1ccc(C(=O)Nc2ccc(C)c(S(=O)(=O)N(C)C)c2)s1` belongs -4.57%. In the case of `CCOc1ccc(-n2c(O)c(/C=N/Nc3nnc(C)c(=O)[nH]3)c3ccccc3c2=O)cc1` it was 66.5% (active). In the case of `C/C=C/c1ccc([C@H]2[C@@H](CO)N(S(C)(=O)=O)[C@@H]2CN(C)C(=O)CC)cc1`, the inhibition was 7.87%. To `CCc1nnc(NS(=O)(=O)c2ccc(N=Cc3c(C)[nH]n(-c4ccc(C)cc4)c3=O)cc2)s1` belongs 45.6% (active); to `Cc1ccc(S(=O)(=O)N2C[C@@H](O)COC[C@@H]3O[C@@H](CC(=O)N[C@H]4CCN(Cc5ccccc5)C4)CC[C@H]32)cc1`, -6.23%; to `CC(NC(=O)COc1cccnc1[N+](=O)[O-])c1ccc(Cl)cc1Cl` (stereo unspecified), 1.05%. To `CC(C(=O)Nc1ccc(O)c(C(=O)O)c1)N1C(=O)/C(=C/c2cccs2)SC1=S` (stereo unspecified) belongs 55.9% (active). Regarding `O=C(C[C@@H]1CC[C@H]2[C@@H](COC[C@@H](O)CN2C(=O)Nc2ccc(F)cc2)O1)NCC1CC1`, the inhibition is 1.68%. To `COc1ccc(NC(=O)Nc2ccc3c(c2)C(=O)N([C@H](C)CO)C[C@H](C)[C@H](CN(C)S(=O)(=O)c2ccc(OC)cc2)O3)cc1` belongs 8.74%; to `CN1C(=O)c2cc(NC(=O)Nc3ccccc3Cl)ccc2OC[C@H]2O[C@H](CC(=O)NCCCN3CCOCC3)CC[C@H]21`, -6.44%. In the case of `O=C(CC1CC1)N1[C@H](CO)[C@@H]2c3ccccc3N(S(=O)(=O)c3ccc(F)cc3)C[C@@H]21` it was -6.11%.

Regarding `C[C@H](CO)N1C[C@H](C)[C@@H](CN(C)Cc2ccc(-c3ccccc3)cc2)Oc2ccc(NC(=O)CCCN(C)C)cc2CC1=O`, the inhibition was 31.9%. Regarding `Cc1noc(C)c1NC(=O)Nc1ccc2c(c1)C(=O)N([C@@H](C)CO)C[C@H](C)[C@H](CN(C)S(=O)(=O)c1cn(C)cn1)OCCCC[C@@H](C)O2`, the inhibition was -9.38%. Turning to `C[C@H](CO)N1C[C@H](C)[C@H](CN(C)CC2CC2)OCCCC[C@H](C)Oc2ccc(NS(=O)(=O)c3cccs3)cc2C1=O`, the inhibition was -8.86%.

As to `C[C@@H]1CN([C@@H](C)CO)C(=O)c2cc(C#CC3CCCCC3)cnc2O[C@H]1CN(C)S(=O)(=O)c1ccccc1`, the inhibition is 10.2%. Consider `O=C(N/N=C/c1cccc2cccnc12)[C@H]1C[C@@H]1c1ccccc1`, for which the inhibition is 73.3% (active). As for `C[C@H]1CN([C@@H](C)CO)C(=O)c2cc(NC(=O)NC3CCCCC3)ccc2O[C@@H]1CN(C)C(=O)Nc1cccc2ccccc12`, the inhibition was 0.153%. As for `CCOC(=O)C1CCN(S(=O)(=O)c2c(C)noc2C)CC1`, the inhibition is -6.32%. To `CCCNC(=O)N(C)C[C@H]1Oc2ncc(-c3cccc(C#N)c3)cc2C(=O)N([C@@H](C)CO)C[C@@H]1C` belongs -5.02%; to `O=C(CN1C(=O)COc2ccccc21)Nc1ccc(F)cc1`, 55.9% (active); to `CN(c1ccccc1)S(=O)(=O)c1ccc(C(=O)N2CCN(c3ccccc3Cl)CC2)cc1`, -20.3%. In the case of `C[C@@H](NC(=O)C[C@@H]1C[C@H]2c3cc(NC(=O)C4CCC4)ccc3O[C@H]2[C@@H](CO)O1)c1ccccc1` it was -9.96%; in that of `COC(=O)C1=C(C)Nc2ncnn2C1c1cccnc1` (stereo unspecified), 18.7% (active); in that of `O=C(NNC(=S)Nc1ccccc1)c1cccc(S(=O)(=O)N2CCOCC2)c1`, 0.545%. Consider `Oc1c(CN2CCN(c3ccc(F)cc3)CC2)cc(Cl)c2cccnc12`, for which the inhibition was 73.2% (active). As for `CN1c2ccc(C=O)c3c(C=O)ccc(c23)N(C)C1(C)C`, the inhibition was 13.9% (active). To `CCCN1C[C@@H](C)[C@H](OC)CN(C)C(=O)c2ccc(NC(=O)C3CCOCC3)cc2OC[C@@H]1C` belongs -0.135%; to `O=C(NCc1cccnc1)c1nc(-c2cccs2)no1`, -5.94%; to `C[C@@H]1CN([C@H](C)CO)C(=O)c2cc(C#CC3(O)CCCC3)cnc2O[C@H]1CN(C)Cc1ccncc1`, -3.19%. In the case of `O=C(Nn1cc(C(=O)N2CCN(c3ccccc3F)CC2)c2ccccc2c1=O)c1cnccn1` it was 68.5% (active); in that of `O=C(NNC1=NCCC1)c1cccc(S(=O)(=O)N2CCCCC2)c1`, 30.6%; in that of `Cc1ccc(S(=O)(=O)Nc2ccc3c(c2)CC(=O)N([C@@H](C)CO)C[C@@H](C)[C@@H](CN(C)S(=O)(=O)c2ccccc2)O3)cc1`, -1.52%. In the case of `COc1ccccc1C(=O)Oc1ccc(N2C(=O)CCC2=O)cc1` it was -4.25%.

For the molecule `COc1cccc(S(=O)(=O)N[C@H]2CC[C@H](CCN)O[C@H]2CO)c1`, the inhibition is 0.015%.

Regarding `C[C@@H]1CCCCO[C@@H](CN(C)S(=O)(=O)c2cn(C)cn2)[C@H](C)CN([C@H](C)CO)C(=O)c2cc(NC(=O)NC3CCCCC3)ccc2O1`, the inhibition is -15%. Consider `CCCN1[C@H](C(=O)N[C@H](C)c2ccccc2)[C@@H](CO)[C@@H]2Cn3c(ccc(-c4cccc(F)c4)c3=O)[C@@H]21`, for which the inhibition is 2.44%. In the case of `C[C@H](CO)N1C[C@H](C)[C@H](CN(C)C(=O)NC2CCCCC2)Oc2c(NC(=O)C3CC3)cccc2C1=O` it was -12.2%. To `CO[C@@H]1CN(C)C(=O)c2cc(NC(=O)C3CCOCC3)ccc2OC[C@H](C)N(Cc2cccnc2)C[C@@H]1C` belongs -4.7%; to `O=C(Nc1ccccc1)Oc1cccc2cccnc12`, -7.89%. Turning to `COc1ccc(-c2ccc(CNCCCN3CCOCC3)o2)cc1Cl`, the inhibition is 2.81%. In the case of `C[C@@H]1CN([C@@H](C)CO)C(=O)c2cc(NC(=O)CCCN(C)C)ccc2O[C@@H](C)CCCCO[C@H]1CN(C)C(=O)Nc1cccc2ccccc12`, the inhibition is 39.5% (active). With `CCCNC(=O)[C@H]1[C@H](CO)[C@H]2Cn3c(ccc(C4=CCCC4)c3=O)[C@H]2N1C(=O)CC`, the inhibition was -1.64%.

As to `Cc1noc(C)c1NC(=O)Nc1ccc2c(c1)CC(=O)N([C@@H](C)CO)C[C@@H](C)[C@@H](CN(C)Cc1ccc(Cl)c(Cl)c1)O2`, the inhibition was -1.62%. In the case of `C[C@@H]1CCCCO[C@H](CN(C)C(=O)CCC(F)(F)F)[C@H](C)CN([C@@H](C)CO)C(=O)c2cc(NC(=O)CCCCCC(=O)Nc3ccccc3N)ccc2O1` it was 0.568%.

Take `CCN(C[C@H]1[C@H](c2ccc(-c3ccccc3)cc2)[C@H](CO)N1CC1CC1)C(C)=O`: the inhibition was 2.62%. As to `CN(C(=O)c1ccccc1)c1nccnc1C#N`, the inhibition was 48.5% (active). On to `CCC(=O)N(C)C[C@H]1Oc2cc(C#CCOC)ccc2S(=O)(=O)N([C@H](C)CO)C[C@H]1C`, for which the inhibition was 1.93%. To `CC(C)NC(=O)N(C)C[C@H]1OCCCC[C@H](C)Oc2ccc(NC(=O)CCCN(C)C)cc2C(=O)N([C@@H](C)CO)C[C@H]1C` belongs -0.512%. As to `Cc1coc2c1c(C)cc1oc(=O)c(CC(=O)NCC(=O)N[C@H](C(=O)O)C(C)C)c(C)c12`, the inhibition is 2.88%. In the case of `O=C(Nc1nnc(C2=COCCO2)o1)c1ccc([N+](=O)[O-])s1` it was 32.6%; in that of `CC(OC(=O)CN1C(=O)COc2ccccc21)C(=O)NCc1ccc(F)cc1` (stereo unspecified), -23.2%; in that of `CCOc1ccc(N/C(N)=N/c2nc(C)c(C)c(=O)[nH]2)cc1`, -20.7%. Turning to `O=C(NCCN1C(=O)C2C3C=CC(C3)C2C1=O)Nc1ccccn1` (stereo unspecified), the inhibition was 0.008%. As to `O=c1/c(=C/c2ccc(CNS(=O)(=O)c3ccccc3)o2)sc2n1CCN=2`, the inhibition was 40.1%. In the case of `O=C(COC(=O)CCCN1C(=O)c2cccc3cccc(c23)C1=O)NC1CCS(=O)(=O)C1` (stereo unspecified) it was 7.07%. For `c1ccc(-c2cn3c(n2)CCc2ccc4cccnc4c2-3)cc1`, the inhibition was 64.1% (active). To `CCOC(=O)c1ccc(NC(=O)C2CC(=O)Nc3nc4ccccc4n32)cc1` (stereo unspecified) belongs 1.15%.

Broadly, the inhibition is the relative decrease from the control value, in per cent.
